The entries come from a sample that favours hits as a whole.
Shiga inhibitor = inhibitors of Shiga toxin in Vero cells | Vero cells, Shiga toxin protein synthesis inhibition reporter | inhibition, % at 38.7 µM | hit rate 9.2% among 290,000 | AID 2315; in the data active = inhibition mostly above about 28%, no sharp cut-off; inactive = mostly below about 43%; also: 0% is about no effect
Giardia FBPA inh = Giardia lamblia aldolase inhibition. A8B2U2. AID 2451. Potency, µM (top dose mostly 59.6 µM), for inactives: top-dose activity, negative = inhibition, hits mostly inhibitors. hit rate 0.71% among 290,000. purified Giardia FBPA; also: potency is read from the fitted curve at half-maximal effect; % is scaled to controls: 0 for no effect and ±100 for the full control effect; nearly all actives have a fitted effect of over 55% in size
Target sequence (A8B2U2 whole entry, looked up): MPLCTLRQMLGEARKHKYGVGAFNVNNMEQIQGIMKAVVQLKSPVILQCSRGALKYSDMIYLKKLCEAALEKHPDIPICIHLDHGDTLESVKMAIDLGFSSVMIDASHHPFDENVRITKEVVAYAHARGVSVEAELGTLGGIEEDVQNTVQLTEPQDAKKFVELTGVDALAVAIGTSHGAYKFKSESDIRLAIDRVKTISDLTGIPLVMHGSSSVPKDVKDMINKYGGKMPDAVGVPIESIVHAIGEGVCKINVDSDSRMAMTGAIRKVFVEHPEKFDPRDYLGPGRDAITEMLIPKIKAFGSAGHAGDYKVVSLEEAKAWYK
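40 nM FBPA preincubated 10 min at RT with compound (up to 57.5 uM final), then substrate plus GAPDH/TPI/NAD/arsenate coupling and diaphorase/resazurin added. Fluorescence read after 20 min at RT, 525/598 nm.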
Sm TGR block = S. mansoni TGR enzyme inhibition; Q962Y6; purified TGR, DTNB reduction, TNB absorbance 405 nm; Potency, µM (doses to about 114 µM), for inactives: at the top dose activity change, negative = inhibition, most hits filed as inhibitors; hit rate 3% among 360,000; also: potency is read from the fitted curve at half-maximal effect; % is scaled to controls: 0 for no effect and ±100 for the full control effect; nearly all actives have a fitted effect of over 60% in size
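TGR 20 nM + NADPH 100 uM (dispensed conc.), cpd preinc 15 min RT; start with NADPH (500 uM addition) then DTNB (15 mM addition). Kinetic TNB absorbance, 405 nm filter. Four-parameter Hill fit across titration.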
TbPYK inhibitor = blocks Trypanosoma brucei pyruvate kinase; Q57TT1; TbPYK enzyme, Kinase-Glo Plus ATP luminescence, 45 min; Potency, µM (highest dose often 76.8 µM), for the others: at the highest dose activity, negative = inhibition, actives largely listed as inhibitors; hit rate 0.12% among 410,000; AID 624173; also: potency is read from the fitted curve at half-maximal effect; % is scaled to controls: 0 for no effect and ±100 for the full control effect; nearly all actives have a fitted effect of over 50% in size
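Screened from lowest to highest concentration, compounds were pinned into TbPYK/substrate mixtures, and ADP (130 uM final) was added. Plates sat at room temperature for 45 min prior to Kinase-Glo Plus detection by luminescence.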
LmPK inhibitor = blocks Leishmania mexicana pyruvate kinase activity; Q27686; purified LmPK, Kinase-Glo ATP luminescence, 1 h; Potency, µM (series often up to 57.5 µM), for inactives: top-dose activity change, negative = inhibition, usual class: inhibitors; hit rate 0.37% among 290,000; AID 1721; also: potency is read from the fitted curve at half-maximal effect; % is scaled to controls: 0 for no effect and ±100 for the full control effect
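0.1 nM LmPK, 0.5 mM PEP, 0.1 mM ADP; 50 mM imidazole pH 7.2, 7 mM MgCl2, 50 mM KCl; 1 h RT. Kinase-Glo luminescence readout, normalized to no-enzyme (full inhibition) and uninhibited wells.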
Cycloheximide cs = affects cycloheximide protein synthesis inhibition readout, counter-screen; cell reporter, cycloheximide protein synthesis inhibition counterscreen; max response, %; hit rate 12% among 300,000; in the data active = max response mostly above about 13%, no sharp cut-off; inactive = mostly below about 14%; also: read at 38.3 µM for the half of the compounds with a filed dose; 0% is about no effect
An asterisk follows results filed as active; u = inconclusive; x = not tested or not shown; + = active, no number; [ ] = remark or other dose. Unless noted, calls follow the shape of the dose curve; as a rule, active = well fitted curve in the direction sought with a large enough effect; inconclusive = small, poorly fitted or top-dose-only effect, or another doubt; inactive = no such curve, though single readings can be large; an effect the other way counts as inactive or inconclusive.

SMILES	Shiga inhibitor	Giardia FBPA inh	Sm TGR block	TbPYK inhibitor	LmPK inhibitor	Cycloheximide cs
O=[N+]([O-])c1ccc(OCCN2CCNCC2)cc1	-6.7	u	-5.1%	3.3%	-11.6%	-3.8
CCc1ccc(N=c2c([N+](=O)[O-])nn(-c3ccc4c(c3)OCCO4)n2O)cc1	45.8*	-11.0%	10µM*	1.6%	5.9%	33.6*
O=C(Nc1ccc(-c2nc3cc(Cl)ccc3o2)cc1)C1CCCO1 (stereo not given)	69.6*	3.2%	-23.2%	-2.4%	-1.6%	29.7*
COc1ccc(NC(=O)/C=C/c2cc(OC)c(OC)c(OC)c2)cn1	14.5	1.5%	44.7µM*	-9.9%	0.1%	7.7
COC(=O)C/C=C\[C@@H](C)[C@@H](CO)NS(=O)(=O)c1ccc(C)cc1	x	0.0%[12.9 µM]	x	x	x	x
Cc1cccc(C(=O)N=c2sccn2C)c1[N+](=O)[O-]	74.1*	x	u	1.5%	-3.2%	50.4*
O=C(NC1CC1)c1cc2cc(Br)ccc2s1	50.9*	2.3%	9.6%	0.0%	-7.4%	38.0*
CCOc1ccccc1OCCn1ncc2ccc(OC)c(OC)c2c1=O	26.8	6.8%	9.9%	-4.5%	-3.4%	18.1*
COc1ccc(-c2nc(/C=C3\C(C)=Nc4ccccc43)c(O)o2)cc1	1.9	-6.6%	44.7µM*	1.8%	4.9%	-0.4
COc1ccc(-n2c(SCC(=O)Nc3ccc4c(c3)OCO4)nc3c([nH]c4ccccc43)c2=O)cc1	x	x	4.6%	-7.4%	x	x
CCc1nc2c(OCC3CCCCC3)cccn2c1N(C)C(=O)c1ccc(C)cc1	x	x	x	-3.7%	x	x
COc1ccc(-c2cc(C(=O)NN)[nH]n2)cc1OC	11.5	7.5%	x	-1.2%	1.6%	8.3
O=C(c1ccccc1)N(Cc1cccc(Br)c1)C1CCS(=O)(=O)C1 (stereo not given)	-8.3	3.1%	6.2%	-12.2%	2.4%	6.5
CCOC(=O)c1cc(-c2ccc(OC)cc2)n(CCC(=O)Nc2ccccc2OC)c1C	x	x	0.4%	3.7%	x	x
CCC(Sc1ncc(S(=O)(=O)c2ccc(C)cc2)c(=O)[nH]1)C(=O)Nc1cc(C)ccc1C (stereo not given)	x	x	-7.7%	6.4%	x	x
COc1ccc(CNC(=O)CSc2nnc(C)c3c(C)n(-c4ccccc4)nc23)c(OC)c1	x	x	2.0%	-2.3%	x	x
O=C1c2ccccc2NC(c2ccc(O)c(O)c2)N1c1ccccc1Cl (stereo not given)	40.7*	-20.1%	-15.6%	-11.6%	u	26.9*
Cc1ccc(N/N=C(\C#N)C(=N)N2CCOCC2)cc1	+	-4.4%	3.7%	3.8%	-1.0%	56.2*
O=C(NCc1ccccn1)c1cc(-c2ccc(-c3ccccc3)cc2)nc2ccccc12	128.3*	-0.5%	-7.5%	-19.0%	4.4%	19.9*
COc1cc(CN2CCc3ccc(NC(=O)CCc4ccccc4OC)cc3C2)ccc1O	5.9	-7.3%	12.6µM*	-5.0%	-2.0%	11.4
COC(=O)c1ccsc1NC(=O)CCS(=O)(=O)c1ccc(Cl)cc1	x	x	u	5.3%	x	x
Cc1ccn2c(c1)nc(=S)n2C(=O)c1ccccc1	121.1*	-3.3%	0.0%	-28.2%	u	114.2*
CCn1c(C)nc2cc(NC(=O)Nc3cccc(C(C)=O)c3)ccc21	46.2	-0.8%	-0.8%	-1.9%	0.4%	20.7*
O/N=C1\CC/C(=N\O)c2nn(-c3ccccc3Cl)nc21	-14.9	8.9%	2.2%	3.3%	-1.3%	1.9
Cc1ccc(S(=O)(=O)c2cn(Cc3ccccc3)c3cc(N4CCCC4)c(F)cc3c2=O)cc1C	x	x	1.3%	-2.6%	x	x
SMILES	Shiga inhibitor	Giardia FBPA inh	Sm TGR block	TbPYK inhibitor	LmPK inhibitor	Cycloheximide cs
CCOC(=O)c1ccc(NC(=O)C2CCCN(c3cnccn3)C2)cc1 (stereo not given)	34.0*	-4.1%	70.1%	-11.9%	-1.1%	28.9*
O=[N+]([O-])c1ccc(NN=Cc2ccccc2O)nc1	x	x	x	9.1%	x	x
Cc1ccc(NC(=O)CNc2ccc(OC(C)C)cc2)cc1	9.9	-14.3%	-29.9%	-0.5%	-5.6%	16.3*
O=C(c1ccco1)N1CCN(Cc2ccccc2Br)CC1	56.2*	u	-2.9%	-5.3%	7.1%	34.1*
CCOc1ccc(NC(=O)Cn2c(=O)n(Cc3ccc(C(=O)NCc4ccc(C)cc4)cc3)c(=O)c3ccccc32)cc1	x	x	-11.4%	-4.3%	x	x
CCCCOc1cccc(C(=O)Nc2ccc(NC(=O)c3cccs3)cc2)c1	28.0	1.3%	12.7%	0.0%	8.6%	-1.4
COc1ccc2cnn(CCOc3cc(C)ccc3C(C)C)c(=O)c2c1OC	19.8	-4.0%	-1.9%	2.1%	2.9%	-2.0
O=C(CN(C(=O)CCC(=O)Nc1ccccn1)c1ccc(F)cc1)NCCc1ccccc1	-1.7	14.3%	-5.0%	-5.8%	-0.1%	-4.3
Cc1noc(C)c1C(=O)N1CCC[C@@]2(CCN(Cc3cc(C(F)(F)F)cc(C(F)(F)F)c3)C2)C1	x	1.0%	x	5.9%	x	x
COc1cc(OC)cc(-c2c(C#Cc3ccsc3)c3cc(-c4ccc(C(N)=O)cc4)ccc3n2C)c1	x	x	28.2µM*	-2.8%	x	x
Cc1cc(NC(=O)CSc2sc3c(O)cc(=O)[nH]c3c2C#N)ccc1Br	-8.1	4.2%	u	-9.7%	5.8%	-4.4
COCOc1cc(OC)ccc1C(=O)/C=C/c1ccc2c(c1)OCO2	x	-3.0%	x	x	x	x
Cc1ccc(C(=O)Nc2nnc(S(=O)(=O)N3CCc4ccccc43)s2)cc1	x	x	-8.4%	-1.5%	x	x
O=C(O)c1ccc(N/N=C/c2ccc(OC(=O)c3ccccc3Cl)cc2)cc1	19.4	8.9%	-1.2%	-9.9%	1.2%	20.7*
Cc1nnc(SCC(=O)NC(C)(C)C)n1CCc1ccccc1	7.8	1.1%	1.5%	4.4%	-0.8%	10.9*
CCOC(=O)C1CCN(c2nc3c(S(=O)(=O)c4ccccc4)nnn3c3ccsc23)CC1	x	x	-0.7%	-2.9%	x	x
CC1(C)Cc2nc3sc4c(SCC(=O)NCc5ccco5)ncnc4c3cc2CO1	99.3*	-0.9%	12.6µM*	-6.6%	-1.7%	51.1*
COc1ccc(N=N/C(=C\O)C(=O)c2cccs2)cc1	58.0*	0.0%	12.0%	-4.8%	-0.7%	39.1*
Cc1cc(=O)n(CC(=O)NC(C)c2ccccc2)c2c1c(C)nn2C (stereo not given)	x	x	2.5%	-1.3%	x	x
COc1ccccc1NC(=O)COc1ccc(/C=N/NC(=O)c2cccnc2)cc1	-11.9	x	4.4%	1.8%	2.2%	6.9
Cc1ccsc1C(=O)OCC(=O)N1CCc2ccccc2C1	115.1*	-0.4%	0.0%	-0.9%	3.2%	45.2*
COCCn1c(SC)nnc1-c1c[nH]c2ccccc12	23.9	1.7%	-1.3%	2.0%	2.0%	6.3
